Measured values reported in PubChem BioAssay AID492994 (Johns Hopkins Ion Channel Center, 2010).
Potency and affinity values are given separately. Active and inactive are the calls of the source.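 Rule for the calls: active = TRPC4 ion channel inhibited over 30% at some tested dose, with a fitted dose response curve; inactive = no inhibition or no dose response curve.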

The compounds below were run against Short transient receptor potential channel 4 (Mus musculus) (UniProt Q9QUQ5) (assay: TRPC4 inhibitor concentration-response, dose response, cell-based, HEK293 TRPC4/mu-opioid, DAMGO stimulus, Fluo-4 (AID 492994)). Conditions: HEK293 TRPC4/mu-opioid cells, Fluo-4 calcium flux, DAMGO-activated; series mostly up to 20 µM.
Sequence of Short transient receptor potential channel 4 (Mus musculus) (Q9QUQ5 whole entry, looked up): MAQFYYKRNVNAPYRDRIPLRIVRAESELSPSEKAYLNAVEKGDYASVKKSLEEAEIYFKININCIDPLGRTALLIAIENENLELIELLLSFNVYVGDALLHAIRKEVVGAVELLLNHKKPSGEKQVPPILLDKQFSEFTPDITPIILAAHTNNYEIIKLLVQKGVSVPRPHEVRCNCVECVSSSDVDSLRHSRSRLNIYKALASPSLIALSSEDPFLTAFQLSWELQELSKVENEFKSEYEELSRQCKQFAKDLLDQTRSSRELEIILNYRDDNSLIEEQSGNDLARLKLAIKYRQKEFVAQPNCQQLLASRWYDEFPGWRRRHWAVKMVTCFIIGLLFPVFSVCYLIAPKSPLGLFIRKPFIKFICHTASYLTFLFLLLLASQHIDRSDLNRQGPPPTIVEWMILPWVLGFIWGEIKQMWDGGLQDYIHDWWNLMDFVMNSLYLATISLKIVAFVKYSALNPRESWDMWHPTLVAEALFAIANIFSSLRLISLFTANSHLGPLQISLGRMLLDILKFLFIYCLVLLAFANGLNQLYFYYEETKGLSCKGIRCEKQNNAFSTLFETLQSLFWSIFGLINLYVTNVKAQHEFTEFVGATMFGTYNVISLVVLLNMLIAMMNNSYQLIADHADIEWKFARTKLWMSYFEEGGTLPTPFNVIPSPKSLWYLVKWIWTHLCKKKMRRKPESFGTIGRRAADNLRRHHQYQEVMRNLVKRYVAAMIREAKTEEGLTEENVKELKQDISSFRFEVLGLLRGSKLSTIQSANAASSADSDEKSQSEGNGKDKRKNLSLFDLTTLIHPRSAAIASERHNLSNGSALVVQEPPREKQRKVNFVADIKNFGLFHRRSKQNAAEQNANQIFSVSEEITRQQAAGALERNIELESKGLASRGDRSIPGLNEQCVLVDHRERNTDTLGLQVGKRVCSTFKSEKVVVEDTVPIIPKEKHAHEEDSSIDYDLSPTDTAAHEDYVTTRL

outcome, inactive:
COc1ccc(N2CCN(c3cc(C)c4ccccc4n3)CC2)cc1
Cc1cc(N2CCCCC2)nc2c(C)cccc12
FC(F)(F)c1cc(N2CCCC2)nc2ccccc12
FC(F)(F)c1cc(N2CCCCC2)nc2ccccc12
Cc1cc(N2CCN(c3ccccc3C#N)CC2)nc2ccccc12
Cc1ccnc(N2CCCC2)c1
c1ccc(-c2cc(N3CCCCC3)nc3ccccc23)cc1
Cc1ccnc(N2CCCCCC2)n1
Cc1ccnc(N2CCCCC2)n1
c1ccc(-c2cc(N3CCCCCC3)nc3ccccc23)cc1
c1ccc(-c2cc(N3CCCC3)nc3ccccc23)cc1
Cc1cc(N(C)CCN(C)C)nc2ccccc12
Cc1ccnc(N2CCCCCC2)c1
Cc1ccnc(N2CCCC2)n1
Cc1cc(N2CCCCCC2)nc2c(C)cccc12
CCc1ccc2nc(N3CCCCC3)cc(C)c2c1
FC(F)(F)c1cc(N2CCCCCC2)nc2ccccc12
Cc1cc(N2CCN(CC3CCCO3)CC2)nc2ccccc12 (stereo not given)
COc1ccccc1N1CCN(c2cc(C)c3ccccc3n2)CC1
Cc1ccnc(N2CCCCC2)c1
